Assay [1] has as its target Glutathione peroxidase 1 (Homo sapiens) (UniProt P07203). Nature of the assay: Primary qHTS Assay for Inhibitors of Recombinant Selenoprotein Glutathione Peroxidase 1 (GPX1) (AID 1845191). Also: nearly all actives have a fitted effect of over 65% in size. As to activity, negative = inhibition: % is scaled to controls: 0 for no effect and ±100 for the full control effect. The method, boiled down:
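GR-coupled readout: NADPH consumption tracked by fluorescence, ex 340/em 450 nm, at t=0 and after 15 min at RT. Final mix 10 nM GPX1, 1 mM GSH, 0.5 mM CHP, 0.5 mM NADPH, 100 nM GR, 0.01% BSA, following 30 min enzyme–compound preincubation.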

For assay [2], the target named is Phospholipid hydroperoxide glutathione peroxidase GPX4 (Homo sapiens) (UniProt P36969). Nature of the assay: Primary qHTS Assay for Inhibitors of Recombinant Selenoprotein Glutathione Peroxidase 4 (GPX4) (AID 1845192). Also: nearly all actives have a fitted effect of over 65% in size. The method, boiled down: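 Steps: GPX4 plus compound, 30 min RT; add GR/GSH/NADPH master mix; start with cumene hydroperoxide; read 340/450 nm fluorescence at 0 and 15 min. Finals were 200 nM GPX4, 1 mM GSH, 0.5 mM CHP, 0.5 mM NADPH, 100 nM GR.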
Chain of Phospholipid hydroperoxide glutathione peroxidase GPX4 (Homo sapiens) (P36969 whole entry, looked up): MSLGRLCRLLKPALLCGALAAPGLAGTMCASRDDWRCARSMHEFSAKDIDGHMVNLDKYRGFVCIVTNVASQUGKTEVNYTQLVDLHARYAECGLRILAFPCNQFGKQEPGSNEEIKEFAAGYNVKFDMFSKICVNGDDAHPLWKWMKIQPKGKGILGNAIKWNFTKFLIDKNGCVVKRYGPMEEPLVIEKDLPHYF
(In general: qHTS replaces the single test concentration by a dilution series.)

Assay [3] has as its target Luciferin 4-monooxygenase (Photinus pyralis) (UniProt P08659). Nature of the assay: Primary firefly luciferase (FLuc) qHTS assay for identification of artifact compounds. (AID 1845220). Also: nearly all actives have a fitted effect of over 60% in size. The method, boiled down:
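D-luciferin and ATP (10 uM each, final) in Tris acetate buffer pH 7.6 were incubated with compounds for 15 min at room temperature. The reaction was started with 10 nM Photinus pyralis luciferase and luminescence read after 5 min. Percent inhibition was fitted to a 4-parameter Hill equation.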

A short description of assay [4]: Primary fluorescence-based thiol-reactive (MSTI) qHTS assay for identification of artifact compounds. (AID 1845221). Also: nearly all actives have a fitted effect of over 65% in size. Also: potency is read from the fitted curve at half-maximal effect.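 As to activity change, negative = thiol reactive: series mostly up to about 54 µM; thiol-reactive compounds lower the probe fluorescence signal.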 In outline:
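MSTI probe at 4 uM final in 2% DMSO/PBS pH 7.4; compounds, 1 h at room temperature in dark. Fluorescence Ex/Em 525/598 nm, normalised to Acetyl-MSTI and MSTI, fitted to 4-parameter Hill.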

Assay [5] has as its system Nanoluciferase (engineered Oplophorus gracilirostris luciferase). Nature of the assay: Primary Nanoluciferase (NLuc) qHTS assay for identification of artifact compounds. (AID 1845222).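 Also: series mostly up to about 54 µM; 0% = DMSO and -100% = no enzyme.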 In outline:
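Diluted conditioned medium from NLuc-expressing S16 cells treated with compounds for 15 min at room temperature, then Nano-Glo substrate added; luminescence read after 5 min. Percent inhibition versus no-enzyme and DMSO controls fitted to 4-parameter Hill equation.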

Assay [6] in a line: Primary redox qHTS assay for identification of artifact compounds. (AID 1845223).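 Also: 0% = DMSO and 100% = reference compound.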 The method, boiled down:
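Redox-cycling detection via DTT (250 uM final) oxidation coupled to Amplex Red (25 uM)/HRP (250 mU/mL) in HBSS. 15 min preincubation plus 30 min after DTT, room temperature. Ex/Em 525/598 nm; 4-parameter Hill fit against DMSO and 10 uM DA3003.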

Molecules are shown by their SMILES. Values without a mark were called inactive. Inconclusive results are not listed. Active and inactive are the calls of the source. Calls follow the shape of the dose curve; as a rule, active = well fitted curve in the direction sought with a large enough effect; inconclusive = small, poorly fitted or top-dose-only effect, or another doubt; inactive = no such curve, though single readings can be large; an effect the other way counts as inactive or inconclusive.

Chain of Glutathione peroxidase 1 (Homo sapiens) (P07203 whole entry, looked up): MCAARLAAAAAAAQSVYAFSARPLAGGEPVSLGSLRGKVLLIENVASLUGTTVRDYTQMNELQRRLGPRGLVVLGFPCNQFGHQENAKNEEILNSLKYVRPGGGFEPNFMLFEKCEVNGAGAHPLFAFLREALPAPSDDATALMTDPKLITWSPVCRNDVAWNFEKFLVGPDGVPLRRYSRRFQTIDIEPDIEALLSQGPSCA

On to `CCC(C)C1NC(=O)C2C(C)CCN2C(=O)C(CC(O)CO)OC(=O)CCNC(=O)C(C)N(C)C(=O)C(C(C)C)N(C)C1=O` (stereo not given), for which the Potency result in assay [1], in assay [2], in assay [3], in assay [4], in assay [5] and in assay [6] was “inactive” each time.
Turning to `CC12CC34CC(O)C5C(CO)(CO)CC(=O)CC5(C)C3CC1C2C4` (stereo not given), the Potency entry in assay [1], in assay [2], in assay [3], in assay [4], in assay [5] and in assay [6] was “inactive” in each case.
As for `COc1cc(C2Oc3c(OC)cc(CCCO)cc3C2CO)ccc1O` (stereo not given), the Potency entry in assay [1], in assay [2], in assay [3], in assay [5] and in assay [6] was “inactive” each time. The Potency in assay [4] is 13.1 µM (active).
Regarding `CC1(CO)CCCC2(C)C1C(OC(=O)c1ccccc1)CC1C(=O)OCC12O` (stereo not given), the Potency result in assay [1], in assay [2], in assay [3], in assay [4], in assay [5] and in assay [6] was “inactive” throughout.
As to `O=C(/C=C/c1ccc(O)c(O)c1)OC[C@H]1O[C@@H](OC2CCCCC2O)[C@H](O)[C@@H](O)[C@@H]1O` (stereo not given in full), the Potency result in assay [1], in assay [2], in assay [3], in assay [5] and in assay [6] was “inactive” in each case. Moreover, the Potency in assay [4] was 1.16 µM (active).
In the case of `CC(=O)OC1C(O)C(C)(O)C(/C=C/C(=O)O)C2(C)CCCC(C)(C)C12` (stereo not given), the Potency entry in assay [1], in assay [2], in assay [3], in assay [4], in assay [5] and in assay [6] was “inactive” throughout.
Regarding `CCN=C1N[C@@H]2[C@@H](O)[C@H](O)[C@@H](CO)O[C@@H]2S1`, the Potency entry in assay [1], in assay [2], in assay [3], in assay [4], in assay [5] and in assay [6] was “inactive” each time.
For the compound `COc1ccnc(CCc2nc3ncccc3[nH]2)c1`, the Potency entry in assay [1], in assay [2], in assay [3], in assay [4], in assay [5] and in assay [6] was “inactive” in each case.
With `C[C@]1(OC(=O)/C=C/c2ccc(O)cc2)C[C@@H](O)[C@]2(O)C=CO[C@@H](O[C@@H]3O[C@H](CO)[C@@H](O)[C@H](O)[C@H]3O)C12` (stereo not given in full), the Potency result in assay [1], in assay [2], in assay [3], in assay [4], in assay [5] and in assay [6] was “inactive” in each case.
For the compound `COC(=O)[C@H](O)[C@H]1C(C)(C)[C@H](OC(C)=O)[C@@]2(O)C(=O)[C@]1(C)C1CC[C@]3(C)C(CC(=O)O[C@H]3c3ccoc3)[C@]13O[C@@H]32` (stereo not given in full), the Potency entry in assay [1], in assay [2], in assay [3], in assay [4], in assay [5] and in assay [6] was “inactive” in each case.
In the case of `CC1(C)O[C@H]2CC(=O)OC[C@@]23C1=C(O)C(=O)[C@]1(C)C3CC[C@@]2(C)[C@H](c3ccoc3)OC(=O)[C@H]3O[C@]321` (stereo not given in full), the Potency entry in assay [1], in assay [2], in assay [3], in assay [4], in assay [5] and in assay [6] was “inactive” in each case.
As to `C[C@@H]1CC[C@]2(C(=O)O)CC[C@]3(C)C(=CCC4[C@@]5(C)C[C@@H](O)[C@@H](O)C(C)(C)C5CC[C@]43C)C2[C@]1(C)O` (stereo not given in full), the Potency result in assay [1], in assay [2], in assay [3], in assay [4], in assay [5] and in assay [6] was “inactive” each time.
Consider `C=C1CCC2[C@@](C)(C(=O)O)CCC[C@@]2(C)[C@@H]1CCc1ccoc1` (stereo not given in full), for which the Potency entry in assay [1], in assay [2], in assay [3], in assay [4], in assay [5] and in assay [6] was “inactive” each time.
As for `COC(=O)C1=CO[C@@H](O[C@@H]2O[C@H](CO)[C@@H](O)[C@H](O)[C@H]2O)[C@@H]2[C@@H](CO)[C@@H](O)C(O)[C@H]12` (stereo not given in full), the Potency result in assay [1], in assay [2], in assay [3], in assay [4], in assay [5] and in assay [6] was “inactive” in each case.
As to `COc1ccccc1CN[C@H]1CCCN[C@H]1c1ccccc1`, the Potency entry in assay [1], in assay [2], in assay [3], in assay [4], in assay [5] and in assay [6] was “inactive” each time.
Turning to `C[C@@]1(C(=O)O)CCC[C@@]2(C)C3=CC[C@H]4C[C@@]3(CC[C@H]12)CC4(O)CO` (stereo not given in full), the Potency result in assay [1], in assay [2], in assay [3], in assay [4], in assay [5] and in assay [6] was “inactive” each time.
`CC1C2=CC(=O)OC2(O)CC2C1CCC1C(C)(C)CCC(O)C21C` (stereo not given): the Potency entry in assay [1], in assay [2], in assay [3], in assay [4], in assay [5] and in assay [6] was “inactive” in each case.
For `NC[C@H]1CCC[C@@H](CNC(=O)[C@@H](Cc2c[nH]c3ccccc23)NC(=O)N2CCC3(C=Cc4ccccc43)CC2)C1`, the Potency entry in assay [1], in assay [2], in assay [3], in assay [4], in assay [5] and in assay [6] was “inactive” each time.
For the compound `CC(C)CC(=O)O[C@@H]1O[C@H](CO)[C@@H](O[C@H]2O[C@H](C)[C@@H](N[C@H]3C=C(CO)[C@@H](O[C@H]4O[C@H](CO)[C@@H](O[C@H]5O[C@H](CO)[C@@H](O[C@H]6O[C@H](CO)[C@@H](O)[C@H](O)[C@H]6O)[C@H](O)[C@H]5O)[C@H](O)[C@H]4O)[C@H](O)[C@H]3O)[C@H](O)[C@H]2O)[C@H](O)[C@H]1O`, the Potency result in assay [1] and in assay [2] was “inactive” each time. The outcome in assay [3] was “inactive [at 11.6 µM]”. Besides, the activity change, negative = thiol reactive in assay [4] was 7.36% [at 11.5 µM]. The activity, negative = inhibition in assay [5] is 0.158% [at 11.6 µM]. In addition, in assay [6], the redox activity (% of DA3003) was 4.39% [at 11.5 µM].
On to `CCCC(=O)Nc1cccc(NC(=O)c2ccccc2Br)c1`, for which the Potency entry in assay [1], in assay [2], in assay [3], in assay [4], in assay [5] and in assay [6] was “inactive” throughout.

Values taken from PubChem BioAssay (NCATS).
